This passage reports composite z-score and z-score results from PubChem BioAssay.

The test system of test [1] is Plasmodium falciparum Sir2 (PF13_0152, Sir2A). Description: pfSir2 binders on small-molecule microarrays, primary screen, biochemical, small-molecule microarray, 635 nm fluorescence (AID 1098).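 Note: score merges spot fluorescence intensity with its signal-to-noise ratio.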 The following applies: small-molecule microarray binding, fluorescence 635 nm; higher = more signal.
A short description of test [2]: small-molecule microarray binders of probe aDKK1, primary screen, biochemical, biotinylated probe, 635/667 nm fluorescence (AID 1099).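 Note: score merges 667nm spot fluorescence with signal to noise across triplicate slides.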 The following applies: higher = more signal.
Test [3] in a line: small-molecule microarray binders of probe aCHRDL2, primary screen, biochemical, biotinylated probe, 635/667 nm fluorescence (AID 1100). The following applies: higher = more signal.
Test [4] in a line: splicing luciferase reporter signal modulators, primary screen, spliceosome inhibition project, cell-based, HEK293, splice +/- reporter (AID 1101).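 Note: HEK293 cells carrying a splicing-competent luciferase reporter gene; test concentration not given here.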 The following applies: luminescence, 24 h, higher = more signal, called active from +8 up or from −8 down.
In test [5] the target is Fibroblast growth factor 10 (Homo sapiens) (UniProt O15520). The test can be described thus: FGF10 binders on small-molecule microarrays, primary screen, biochemical, small-molecule microarray, 635 nm fluorescence (AID 1102). The following applies: FGF10 binding, fluorescence 635 nm, higher = more signal.
The test system of test [6] is glycogen synthase kinase-3 (GSK3A per assay name; protocol says GSK3B). The test can be described thus: GSK3 binders on small-molecule microarrays, primary screen, biochemical, small-molecule microarray, 635 nm fluorescence, GSK3A (AID 1103). Note: the record names both GSK3A and GSK3B. Particulars: small-molecule microarray binding, fluorescence 635 nm; higher = more signal.
Test [7] addresses Epidermal growth factor receptor (Homo sapiens) (UniProt P00533). Description: EGFR binders on small-molecule microarrays, primary screen, biochemical, small-molecule microarray, 635 nm fluorescence (AID 1104).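 Note: score merges 667 nm emission intensity with spot signal to noise over triplicate slides.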 The following applies: EGFR binding, higher = more signal.
The target in test [8] is Follistatin-related protein 3 (Homo sapiens) (UniProt O95633). Description: FSTL3 binders on small-molecule microarrays, primary screen, biochemical, small-molecule microarray, 635 nm fluorescence (AID 1105).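 Note: score merges emission near 667 nm and signal to noise per printed spot across three slides.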 The following applies: FSTL3 binding, higher = more signal.
The target of test [9] is Dickkopf-related protein 1 (Homo sapiens) (UniProt O94907). The test can be described thus: DKK1 binders on small-molecule microarrays, primary screen, biochemical, small-molecule microarray, 635 nm fluorescence scan (AID 1106).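 Note: score merges emission near 667 nm with signal to noise over three replicate slides.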 Particulars: DKK1 binding, higher = more signal.
The test system of test [10] is Inhibin beta A chain (activin A). Description: INHBA (activin A) binders on microarrays, primary screen, biochemical, small-molecule microarray, 635 nm fluorescence scan (AID 1107).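 Note: mouse activin A protein probed at 4.33 µg/mL on printed slides; score merges bound-protein fluorescence near 667 nm with spot signal-to-noise.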 The following applies: small-molecule microarray binding, higher = more signal.
Test [11] has as its system Human papillomavirus type 1a protein E7 (residues 44-93). The test can be described thus: HPV1a E7 fragment binders on microarrays, primary screen, biochemical, small-molecule microarray, residues 44-93, 635 nm fluorescence (AID 1108).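 Note: E7 fragment applied at 1 µg/mL in TBST for 1 h at 4 C; score combines spot fluorescence with its signal to noise ratio.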 The following applies: small-molecule microarray binding, fluorescence 635 nm; higher = more signal.
Test [12] is described as follows: modulators of HCV replicon luciferase signal, primary screen, HCV replication inhibitor project, Huh7 cells, luciferase reporter (AID 1109).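 Note: huh7 hepatoma cells harbouring a luciferase neomycin HCV replicon reporter; luciferase luminescence as measure of HCV replicon replication; test concentration not given here.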 The following applies: 48 h, higher = more signal. For orientation: In antiviral work, replicon cells carry a viral genome segment that copies itself.
For test [13], the target named is Left-right determination factor 2 (Homo sapiens) (UniProt O00292). The test can be described thus: LEFTY2 binders on small-molecule microarrays, primary screen, biochemical, small-molecule microarray, 635 nm fluorescence scan (AID 1110). The following applies: LEFTY2 binding, higher = more signal.
Test [14] concerns the target Calmodulin-1 (Homo sapiens) (UniProt P0DP23). Description: CALM1 binders on microarrays, EGTA buffer, profiling panel, biochemical, small-molecule microarray, Cy5-labelled CALM1 (AID 1111).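 Note: labelled calmodulin applied in Tris saline Tween buffer holding calcium plus EGTA and DTT.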 The following applies: Cy5-CALM1 binding fluorescence, higher = more signal.
The target is the same in test [15]. Description: calcium-bound CALM1 binders on microarrays, profiling panel, artefact control for SMM control-protein annotation, biochemical, small-molecule microarray, Cy5-labelled CALM1, plus calcium (AID 1112).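 Note: score merges spot fluorescence with signal to noise from triplicate slides.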 The following applies: Cy5-CALM1 binding fluorescence, higher = more signal.
Test [16] can be described thus: small-molecule microarray binders of probe aWnt5a, primary screen, biochemical, biotinylated probe, 635/667 nm fluorescence (AID 1113).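 Note: score merges 667 nm fluorescence intensity with signal-to-noise per printed feature.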 The following applies: higher = more signal.
Test [17] in a line: small-molecule microarray binders of probe aShh, primary screen, biochemical, biotinylated probe, 635/667 nm fluorescence (AID 1114).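 Note: probe is biotin-labelled aShh protein from a stem cell growth factor screen; measures binding of labelled protein to compounds printed on the slide; score merges feature fluorescence at 667 nm with signal-to-noise.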 The following applies: higher = more signal.
A short description of test [18]: small-molecule microarray binders of probe aNog, primary screen, biochemical, biotinylated probe, 635/667 nm fluorescence (AID 1115).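 Note: probe is biotinylated aNog protein used at 0.15 µg/mL for 1 h at 4 C; z-score combines 667 nm fluorescence of each spot with its signal to noise.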 Particulars: higher = more signal.
Test [19] concerns the target Torsin-1A-interacting protein 1 (Homo sapiens) (UniProt Q5JTV8). The test can be described thus: LAP1 binders from COS7 cell lysate, primary screen, small-molecule microarray, 635/667 nm fluorescence (AID 1116). Particulars: COS7-hLAP1 lysate binding, 635 nm fluorescence, higher = more signal.
Test [20] addresses Alpha-bungarotoxin (Bungarus multicinctus) (UniProt P60615). Description: alpha-bungarotoxin binders on microarray, profiling panel, artefact control for SMM control protein annotation, biochemical, small-molecule microarray, Alexa647 label, 635/667 nm fluorescence (AID 1117). Particulars: alpha-BTX-A647 binding fluorescence, higher = more signal.

Molecules are shown by their SMILES. Calls of active or inactive are those of the source.

Dickkopf-related protein 1 (Homo sapiens), sequence (O94907 whole entry, looked up): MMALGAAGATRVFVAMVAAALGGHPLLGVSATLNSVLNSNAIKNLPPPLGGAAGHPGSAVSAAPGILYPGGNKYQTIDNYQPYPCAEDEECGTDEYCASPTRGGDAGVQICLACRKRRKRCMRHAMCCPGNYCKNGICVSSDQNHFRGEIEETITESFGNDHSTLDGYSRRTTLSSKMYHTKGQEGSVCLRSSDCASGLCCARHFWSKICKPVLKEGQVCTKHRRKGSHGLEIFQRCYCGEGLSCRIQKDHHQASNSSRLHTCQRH
Alpha-bungarotoxin (Bungarus multicinctus), sequence (P60615 whole entry, looked up): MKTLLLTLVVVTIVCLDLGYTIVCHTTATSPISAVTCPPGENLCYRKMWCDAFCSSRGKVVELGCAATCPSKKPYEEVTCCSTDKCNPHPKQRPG
Epidermal growth factor receptor (Homo sapiens), sequence (P00533 whole entry, looked up): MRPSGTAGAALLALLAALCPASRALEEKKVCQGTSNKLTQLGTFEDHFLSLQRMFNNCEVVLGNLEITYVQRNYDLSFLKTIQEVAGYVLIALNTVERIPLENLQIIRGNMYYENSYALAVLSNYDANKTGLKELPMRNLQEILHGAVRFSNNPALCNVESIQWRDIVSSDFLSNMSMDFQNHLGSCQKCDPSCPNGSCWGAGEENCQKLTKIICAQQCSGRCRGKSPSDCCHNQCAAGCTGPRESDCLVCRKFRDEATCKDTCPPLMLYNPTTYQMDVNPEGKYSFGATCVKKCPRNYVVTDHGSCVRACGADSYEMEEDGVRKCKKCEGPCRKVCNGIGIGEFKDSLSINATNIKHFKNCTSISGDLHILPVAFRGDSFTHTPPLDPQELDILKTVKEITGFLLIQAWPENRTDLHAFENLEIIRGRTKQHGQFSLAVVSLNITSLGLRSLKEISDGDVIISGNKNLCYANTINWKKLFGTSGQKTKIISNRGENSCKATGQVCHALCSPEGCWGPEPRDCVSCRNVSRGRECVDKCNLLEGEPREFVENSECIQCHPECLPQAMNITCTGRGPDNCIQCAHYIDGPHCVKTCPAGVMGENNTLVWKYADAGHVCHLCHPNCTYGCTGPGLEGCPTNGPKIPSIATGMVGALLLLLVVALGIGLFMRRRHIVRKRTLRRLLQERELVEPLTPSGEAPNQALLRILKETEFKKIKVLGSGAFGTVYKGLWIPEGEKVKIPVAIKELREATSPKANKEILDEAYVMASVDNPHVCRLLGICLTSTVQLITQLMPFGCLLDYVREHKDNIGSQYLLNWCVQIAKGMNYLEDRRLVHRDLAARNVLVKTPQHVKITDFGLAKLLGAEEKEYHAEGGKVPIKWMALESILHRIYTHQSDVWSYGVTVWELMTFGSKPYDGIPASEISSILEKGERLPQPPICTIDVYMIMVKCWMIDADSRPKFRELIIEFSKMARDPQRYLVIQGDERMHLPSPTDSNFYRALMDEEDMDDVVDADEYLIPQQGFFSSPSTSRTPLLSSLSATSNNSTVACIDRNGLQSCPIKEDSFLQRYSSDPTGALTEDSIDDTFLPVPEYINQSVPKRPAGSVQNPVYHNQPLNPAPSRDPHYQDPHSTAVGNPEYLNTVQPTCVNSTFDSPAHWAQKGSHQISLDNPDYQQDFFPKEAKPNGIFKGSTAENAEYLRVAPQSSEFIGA
Torsin-1A-interacting protein 1 (Homo sapiens), sequence (Q5JTV8 whole entry, looked up): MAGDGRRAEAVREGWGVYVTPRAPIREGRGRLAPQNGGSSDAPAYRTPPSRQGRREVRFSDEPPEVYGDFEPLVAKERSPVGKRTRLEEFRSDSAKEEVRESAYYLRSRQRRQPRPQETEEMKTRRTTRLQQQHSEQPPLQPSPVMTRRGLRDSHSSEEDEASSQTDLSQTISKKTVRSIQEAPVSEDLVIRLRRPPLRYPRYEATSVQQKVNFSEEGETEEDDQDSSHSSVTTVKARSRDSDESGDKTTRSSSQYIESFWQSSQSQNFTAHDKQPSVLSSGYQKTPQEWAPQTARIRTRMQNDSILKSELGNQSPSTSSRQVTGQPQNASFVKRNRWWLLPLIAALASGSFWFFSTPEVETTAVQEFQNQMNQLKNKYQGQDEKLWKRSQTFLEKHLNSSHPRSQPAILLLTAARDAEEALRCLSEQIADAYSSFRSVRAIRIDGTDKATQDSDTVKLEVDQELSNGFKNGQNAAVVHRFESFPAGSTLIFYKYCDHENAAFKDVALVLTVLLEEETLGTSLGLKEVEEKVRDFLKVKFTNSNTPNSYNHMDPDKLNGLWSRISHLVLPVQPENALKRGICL
Follistatin-related protein 3 (Homo sapiens), sequence (O95633 whole entry, looked up): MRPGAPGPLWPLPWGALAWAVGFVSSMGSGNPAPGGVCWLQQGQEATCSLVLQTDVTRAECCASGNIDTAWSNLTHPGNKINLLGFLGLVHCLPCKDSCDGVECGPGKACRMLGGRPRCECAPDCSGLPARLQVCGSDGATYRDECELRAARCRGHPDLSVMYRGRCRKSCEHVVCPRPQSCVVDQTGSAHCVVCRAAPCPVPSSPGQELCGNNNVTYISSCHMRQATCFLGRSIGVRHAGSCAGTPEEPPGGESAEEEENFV
Fibroblast growth factor 10 (Homo sapiens), sequence (O15520 whole entry, looked up): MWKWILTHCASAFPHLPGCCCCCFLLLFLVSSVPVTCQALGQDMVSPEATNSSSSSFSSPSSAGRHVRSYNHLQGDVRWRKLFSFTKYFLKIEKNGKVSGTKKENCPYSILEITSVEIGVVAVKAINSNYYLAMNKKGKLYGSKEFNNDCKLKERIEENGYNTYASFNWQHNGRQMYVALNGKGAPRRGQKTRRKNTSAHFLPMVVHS
Left-right determination factor 2 (Homo sapiens), sequence (O00292 whole entry, looked up): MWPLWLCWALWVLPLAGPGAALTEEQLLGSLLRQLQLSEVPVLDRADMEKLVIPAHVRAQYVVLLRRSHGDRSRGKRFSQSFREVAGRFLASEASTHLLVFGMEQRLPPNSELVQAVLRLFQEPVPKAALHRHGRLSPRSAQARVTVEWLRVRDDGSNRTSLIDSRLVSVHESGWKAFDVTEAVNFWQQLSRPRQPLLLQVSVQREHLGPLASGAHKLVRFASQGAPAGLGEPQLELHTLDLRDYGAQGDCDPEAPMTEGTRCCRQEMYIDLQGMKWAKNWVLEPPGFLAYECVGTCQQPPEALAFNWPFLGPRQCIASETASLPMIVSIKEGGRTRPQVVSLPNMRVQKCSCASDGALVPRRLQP

For `C[C@@H](c1ccccc1)N1C(=O)[C@H]2[C@H]3[C@H](O)[C@H](O)CC(=NOCc4ccccc4)[C@@H]3CC[C@H]2C1=O`, the composite z-score is -0.139 in test [1]; 1.19 in test [2]; 1.31 in test [3]; -0.222 in [5]; -0.187 in test [6]; -0.169 in test [7]. Besides, the composite z-score was -0.909 in test [8]; -1 in test [9]; 0.549 in [10]; -0.233 in test [11]; 0.11 in test [13]; -0.38 in test [14]. For the same compound, the composite z-score in test [15] is -0.0198; in test [16], 0.0061; in test [17], -0.276; in test [18] it was 0.593; in [19], 0.348; in test [20], 0.993. For the same compound, the z-score in test [4] was 0.36 (inactive); in test [12], -0.701.
In the case of `CC(C)CN1CCc2nc(-c3ccccc3)c3c(c2C1)CO[C@@H](C)C3`, the composite z-score was 0.639 in test [1]; 0.264 in [2]; -0.291 in test [3]; 0.929 in test [5]; 1.16 in test [6]; 0.383 in [7]. Moreover, the composite z-score is 1.05 in test [8]; 0.512 in [9]; 0.0576 in test [10]; 1.01 in test [11]; 0.881 in test [13]; 0.566 in test [14]. The composite z-score in [15] is 0.32; in [16], -0.0285; in test [17], 0.0751; in test [18], -0.149; in test [19] it was 0.152; in test [20] it was 0.365. In addition, the z-score in test [4] is 0.185 (inactive); in test [12] it was -0.791.
In the case of `CC(C)(C)N1C(=O)[C@H]2[C@@H]3C(=CC[C@H]2C1=O)C(=O)[C@H]1O[C@H]1[C@H]3O`, the composite z-score in test [1] was 1.09; in test [2], -0.366; in test [3], -0.779; in test [5], 0.0491; in test [6], 0.138; in [7], 0.144. Further, the composite z-score in test [8] is -0.162; in test [9] it was 0.512; in test [10], 0.555; in [11] it was -2.12; in test [13], 0.341; in test [14] it was -1.08. In addition, the composite z-score is -1.48 in [15]; -0.0735 in [16]; -0.273 in [17]; -0.571 in [18]; -0.139 in test [19]; -0.0321 in test [20]. Besides, the z-score is 3.47 (inactive) in test [4] and -4.79 in test [12].
As to `C[C@@H](c1ccccc1)N1C(=O)[C@H]2[C@H]3[C@H](O)[C@H](O)CC(=NNC(=O)OCc4ccccc4)[C@@H]3CC[C@H]2C1=O`, the composite z-score was 0.404 in [1]; -0.657 in [2]; -1.57 in test [3]; -0.0948 in [5]; 1.25 in test [6]; 0.845 in test [7]. Further, the composite z-score in [8] is 1.5; in [9], 1.94; in [10], 1.56; in test [11] it was -0.347; in test [13], 1.17; in test [14] it was -1.16. For the same compound, the composite z-score in [15] is -1.94; in test [16], -0.158; in test [17] it was 0.0062; in test [18] it was -0.545; in [19] it was -0.043; in test [20], -0.716. Besides, the results for the z-score in test [4] and in [12] were 0.574 (inactive) and -1.01, respectively.
Turning to `CC(=O)OC[C@H]1O[C@H](CC=NOC[C@@H](O)COCc2ccco2)C=C[C@@H]1OC(C)=O`, the composite z-score in test [1] is 0.717; in test [2], -0.233; in test [3], -1.06; in test [5], 0.397; in [6], 1.24; in test [7] it was 1.58. Also, the composite z-score in [8] is 1.37; in [9], 1.74; in test [10] it was 1.14; in test [11] it was -0.646; in test [13] it was 0.898; in test [14], -1.18. Also, the composite z-score in [15] is -2.22; in [16] it was -0.102; in test [17], -0.356; in test [18], -0.498; in [19], 1.58; in [20], -0.663. Also, the z-score is -0.0391 (inactive) in test [4] and 0.586 in [12].
Turning to `O=C1C=C[C@@H](O)[C@@H]2[C@@H]3C(=O)N(Cc4ccccc4)C(=O)[C@@H]3CC[C@@H]12`, the composite z-score in [1] is 0.295; in test [2] it was -0.262; in test [3], -0.684; in test [5], 0.659; in test [6] it was 0.653; in [7], 0.552. The composite z-score was 0.353 in test [8]; 0.232 in test [9]; 0.181 in [10]; 0.248 in [11]; 0.527 in test [13]; -0.133 in test [14]. The composite z-score in test [15] was -0.457; in test [16], -0.0758; in test [17], -0.283; in test [18] it was -0.213; in test [19], 0.476; in test [20], 0.332. In addition, the z-score was -0.71 (inactive) in [4] and 0.493 in test [12].
For `O=C(NN=C1C[C@@H](O)[C@@H](O)[C@@H]2[C@@H]3C(=O)N(Cc4ccc5c(c4)OCO5)C(=O)[C@@H]3CC[C@@H]12)OCc1ccccc1`, the composite z-score in test [1] is -0.0768; in test [2], 0.618; in test [3] it was 0.828; in test [5], -0.319; in [6] it was -0.456; in test [7], -0.254. Also, the composite z-score in test [8] is -0.408; in [9], -0.465; in test [10], 0.319; in [11], -0.189; in [13], 0.0764; in test [14] it was -0.114. Moreover, the composite z-score in test [15] is -0.103; in test [16] it was -0.176; in [17], 0.227; in test [18] it was -0.0498; in test [19], 0.739; in test [20], 0.26. The z-score is -1.41 (inactive) in [4] and -1.39 in test [12].
`O=C1[C@H]2[C@H]3[C@H](O)[C@H](O)CC(=NOC[C@@H](O)COCc4ccco4)[C@@H]3CC[C@H]2C(=O)N1Cc1ccc2c(c1)OCO2`: the composite z-score in test [1] is 0.867; in test [2], -0.387; in test [3], -1.42; in [5] it was -0.454; in test [6], 1.3; in test [7], 1.15. Besides, the composite z-score in test [8] is 0.9; in [9], 1.47; in [10], 0.506; in test [11], -0.772; in test [13], 1.44; in test [14], -0.982. Besides, the composite z-score in test [15] was -2.03; in test [16], -0.172; in [17], -0.123; in [18], -0.34; in test [19], 0.0886; in test [20], 0.0167. The z-score is -0.119 (inactive) in [4] and 0.0878 in test [12].
